Measured values: ChEMBL document CHEMBL4513141, “CO-ADD screening of NIH (USA) - Clinical Collection” (2021)
Potency and affinity values are given separately.

Columns and labels:
[1] = test system: Klebsiella pneumoniae; conditions: Concentration 20 uM; ASSAY_TEST Inhibition of Bacterial Growth; detection method Absorption (OD600); MEDIA CAMHB; plate type 384well; NBS; CORNING #3640; time 18 hr
[2] = test system: Candida albicans; conditions: 20 µM
[3] = test system: Cryptococcus neoformans; conditions: Concentration 20 uM; ASSAY_TEST Inhibition of Fungal Growth; detection method Resazurin; Absorption (OD600-OD570); plate type 384well; NBS; CORNING #3640

| Structure (SMILES) | Inhibition [1] | Inhibition [2] | Inhibition [3] |
| --- | --- | --- | --- |
| CC(Oc1c(Cl)cccc1Cl)C1=NCCN1.Cl (stereo not drawn) [LOFEXIDINE HYDROCHLORIDE] | 6.35% | 2.12% | -0.75% |
| Cl.O=c1n(CCCN2CCN(c3cccc(Cl)c3)CC2)nc2ccccn12 [TRAZODONE HYDROCHLORIDE] | 4.82% | 3.08% | -5.73% |
| CC(=O)O.CNC(=N)NCCC[C@H](N)C(=O)O [TILARGININE ACETATE] | -3.72% | 2.96% | -3.5% |
| Cc1ccc(C)c(OCCCC(C)(C)C(=O)O)c1 [GEMFIBROZIL] | 7.25% | 8.15% | -1.55% |
| CNCC(O)c1ccc(O)c(O)c1 (stereo not drawn) [RACEPINEPHRINE] | 12.35% | 4.12% | -0.68% |
| NNCCc1ccccc1.O=S(=O)(O)O [PHENELZINE SULFATE] | 6.23% | 4.34% | -10.12% |
| Cc1cccc(Nc2ccccc2C(=O)O)c1C [MEFENAMIC ACID] | 12.13% | 7.85% | 2.83% |
| CN1CCC(=C2c3ccccc3CC(=O)c3sccc32)CC1.O=C(O)/C=C/C(=O)O [KETOTIFEN FUMARATE] | 1.04% | 3.18% | -3.16% |
| Nc1nc(Cl)nc2c1ncn2[C@@H]1O[C@H](CO)[C@@H](O)[C@H]1O | 2.26% | 4.78% | 0.98% |
| CC[C@H](C)C(=O)O[C@H]1C[C@H](O)C=C2C=C[C@H](C)[C@H](CC[C@@H](O)C[C@@H](O)CC(=O)[O-])[C@H]21.[Na+] [PRAVASTATIN SODIUM] | 13.36% | 4.25% | -0.35% |
| CC1=C(C(=O)O)N2C(=O)[C@@H](NC(=O)[C@H](N)c3ccccc3)[C@H]2SC1.O [CEPHALEXIN] | 2.49% | 2.01% | 4.2% |
| COCCOC(=O)C1=C(C)NC(C)=C(C(=O)OC(C)C)C1c1cccc([N+](=O)[O-])c1 (stereo not drawn) [NIMODIPINE] | 1.9% | 5.34% | -7.18% |
| COC(=O)CCc1ccc(OCC(O)CNC(C)C)cc1.Cl (stereo not drawn) [ESMOLOL HYDROCHLORIDE] | 3.48% | 1.99% | -7.33% |
| Cc1c(C(=O)NN2CCCCC2)nn(-c2ccc(Cl)cc2Cl)c1-c1ccc(I)cc1 | -0.74% | 7.4% | -5.99% |
| CC1CC2C3CCC4=CC(=O)C=CC4(C)[C@@]3(Cl)C(O)CC2(C)C1(O)C(=O)CO (stereo partly drawn) | 12.23% | 3.02% | -2.46% |
| COc1ccc2cc([C@H](C)C(=O)[O-])ccc2c1.[Na+] [NAPROXEN SODIUM] | 13.03% | 9.05% | -1.8% |
| CCCCNc1cc(C(=O)O)cc(S(N)(=O)=O)c1Oc1ccccc1 [BUMETANIDE] | 11.75% | 3.22% | 1% |
| CCCOc1ccc(C(=O)OCCN(CC)CC)cc1N.Cl [PROPARACAINE HYDROCHLORIDE] | 1.6% | 0.55% | 2.64% |
| CC(=O)CCCCn1cnc2c1c(=O)n(C)c(=O)n2C [LOMIFYLLINE] | 10.43% | 2.63% | -0.96% |
| Cn1ccnc1S [METHIMAZOLE] | 12.71% | 5.56% | 0.77% |
| COC(=O)C1=C(C)NC(C)=C(C(=O)OCC(C)C)C1c1ccccc1[N+](=O)[O-] (stereo not drawn) [NISOLDIPINE] | 25.81% | 6.12% | 42.23% |
| Br.CN(C)CCCC1(c2ccc(F)cc2)OCc2cc(C#N)ccc21 (stereo not drawn) [CITALOPRAM HYDROBROMIDE] | 0.36% | 2.48% | -12.2% |
| Nc1ncnc2c1ncn2[C@@H]1O[C@H](CO)[C@@H](O)[C@@H]1O [VIDARABINE] | 13.1% | 4.29% | 1.72% |
| CC(=O)OCC(=O)[C@@]12OC(C)(C)O[C@@H]1C[C@H]1[C@@H]3C[C@H](F)C4=CC(=O)C=C[C@]4(C)[C@@]3(F)[C@@H](O)C[C@@]12C [FLUOCINONIDE] | 13.39% | -0.27% | -0.92% |
| O=C(O)COCCN1CCN(C(c2ccccc2)c2ccc(Cl)cc2)CC1 (stereo not drawn) [CETIRIZINE] | -1.38% | 3.71% | -6.19% |
| COc1ccccc1N1CCN(CC(O)COc2cccc3ccccc23)CC1 (stereo not drawn) [NAFTOPIDIL] | -0.32% | 2.55% | 1.21% |
